In PubChem BioAssay:
Several values for one entry are separate records, joined by “and”; a condition that tells them apart may be missing. Identical values can stand only once. Results filed as inconclusive are left out. For some of these results: Entries with a potency or affinity are not part of this list. Activity calls are given as the source filed them.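 How the source made its calls, unless noted: active means at least 20% inhibition of 6-phosphogluconate dehydrogenase activity; inactive means the rest.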

Columns and labels:
[1] = molecular target: ATP-dependent translocase ABCB1 (Homo sapiens) (UniProt P08183); assay: MDR1 (ABCB1) efflux transporter inhibition, cell-based (AID 377; in the data active means fluorescence slope change above about 50%); conditions: MDR1-expressing cells, fluorescent substrate accumulation slope; stronger effect = higher value; concentration not given here
Chain of ATP-dependent translocase ABCB1 (Homo sapiens) (P08183 whole entry, looked up): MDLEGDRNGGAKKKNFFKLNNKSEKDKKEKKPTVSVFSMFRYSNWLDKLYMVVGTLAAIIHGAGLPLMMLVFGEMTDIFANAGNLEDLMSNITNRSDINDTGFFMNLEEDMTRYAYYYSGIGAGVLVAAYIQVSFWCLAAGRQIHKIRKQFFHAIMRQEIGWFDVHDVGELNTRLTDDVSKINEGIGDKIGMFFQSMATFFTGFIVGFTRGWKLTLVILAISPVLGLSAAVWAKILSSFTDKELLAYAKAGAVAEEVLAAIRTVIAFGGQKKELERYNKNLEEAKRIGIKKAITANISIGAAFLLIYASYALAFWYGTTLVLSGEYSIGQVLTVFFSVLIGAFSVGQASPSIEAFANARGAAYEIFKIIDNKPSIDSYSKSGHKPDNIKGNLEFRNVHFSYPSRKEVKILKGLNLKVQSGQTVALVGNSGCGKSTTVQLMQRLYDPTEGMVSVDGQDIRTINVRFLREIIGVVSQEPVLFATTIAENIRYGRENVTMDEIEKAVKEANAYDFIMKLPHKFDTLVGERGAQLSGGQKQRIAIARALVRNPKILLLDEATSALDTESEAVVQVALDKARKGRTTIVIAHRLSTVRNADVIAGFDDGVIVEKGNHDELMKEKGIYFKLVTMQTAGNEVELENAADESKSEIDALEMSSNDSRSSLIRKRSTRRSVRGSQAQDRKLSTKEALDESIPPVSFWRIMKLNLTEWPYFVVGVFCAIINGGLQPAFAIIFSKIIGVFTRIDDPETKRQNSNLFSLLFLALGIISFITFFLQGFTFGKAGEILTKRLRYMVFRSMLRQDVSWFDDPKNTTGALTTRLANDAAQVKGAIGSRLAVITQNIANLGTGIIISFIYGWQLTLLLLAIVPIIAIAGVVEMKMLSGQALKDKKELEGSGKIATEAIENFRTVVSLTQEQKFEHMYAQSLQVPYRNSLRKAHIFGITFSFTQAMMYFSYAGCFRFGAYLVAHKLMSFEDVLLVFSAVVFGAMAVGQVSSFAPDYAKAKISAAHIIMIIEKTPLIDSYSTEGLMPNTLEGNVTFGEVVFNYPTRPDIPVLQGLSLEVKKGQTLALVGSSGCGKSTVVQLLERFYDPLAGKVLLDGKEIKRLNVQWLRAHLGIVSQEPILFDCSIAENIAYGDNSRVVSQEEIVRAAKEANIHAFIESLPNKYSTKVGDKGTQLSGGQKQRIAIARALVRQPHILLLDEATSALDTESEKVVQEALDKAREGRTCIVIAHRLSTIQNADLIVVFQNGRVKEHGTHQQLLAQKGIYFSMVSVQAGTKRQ

[2] = polyglutamine-triggered caspase-3 activation inhibitors, cell-based (AID 1583); conditions: polyglutamine-induced caspase-3 activation, cell assay; stronger effect = higher value;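 tested at 10 µM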
[3] = suppressors of polyQ aggregation in yeast, 75Q-TubU reporter (AID 1593); conditions: Yeast 75Q polyglutamine aggregation reporter
[4] = rescue of polyQ-huntingtin neuronal dysfunction in worms, whole organism, C. elegans mechanosensory neurons, N-terminal huntingtin (AID 1599); conditions: touch response, stronger effect = higher value
[5] = inhibitors of mitochondrial cytochrome c release, biochemical, purified mitochondria (AID 1603); conditions: stronger effect = lower value;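 further: mouse liver mitochondria challenged with calcium chloride; signal normalized to the plate average as 100%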
[6] = inhibitors of polyQ protein aggregation (AID 1604); conditions: polyglutamine-induced protein aggregation inhibition assay; stronger effect = higher value; tested at 2.5 µM
[7] = enhancers of glutamate uptake in motor neurons, MN-1 cell line (AID 1612); conditions: MN-1 motor neuron cells, stronger effect = higher value;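 further: tested at 1 µM final; 0% = mean of DMSO vehicle wells on each plate; positive means more glutamate uptake than control and negative means less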
[8] = suppressors of polyglutamine aggregation in yeast, 75Q-TubH (AID 1616); conditions: S. cerevisiae 75Q-TubH polyglutamine aggregation suppression; stronger effect = higher value
[9] = liver-stage malaria parasite growth inhibition, primary screen, cell-based, HepG2, luciferase luminescence, HepG2 viability (AID 624349; in the data active means parasite load remaining mostly below about 12%, no sharp cut-off; inactive means mostly above about 10%;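 further: 100% = mean of DMSO negative control wells on the same plate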); conditions: P. berghei liver stage in HepG2, luciferase luminescence, concentration not given here; parasite load remaining: stronger effect = lower value; viability: measured here: HepG2 viability without parasites
[10] = molecular target: 6-phosphogluconate dehydrogenase, decarboxylating (Homo sapiens) (UniProt P52209); assay: 6PGD enzyme inhibitors, primary screen, biochemical, human, recombinant enzyme, NADPH absorbance (AID 1159550); conditions: recombinant 6PGD, NADPH absorbance 341 nm; at 10 µM; stronger effect = higher value
Chain of 6-phosphogluconate dehydrogenase, decarboxylating (Homo sapiens) (P52209 whole entry, looked up): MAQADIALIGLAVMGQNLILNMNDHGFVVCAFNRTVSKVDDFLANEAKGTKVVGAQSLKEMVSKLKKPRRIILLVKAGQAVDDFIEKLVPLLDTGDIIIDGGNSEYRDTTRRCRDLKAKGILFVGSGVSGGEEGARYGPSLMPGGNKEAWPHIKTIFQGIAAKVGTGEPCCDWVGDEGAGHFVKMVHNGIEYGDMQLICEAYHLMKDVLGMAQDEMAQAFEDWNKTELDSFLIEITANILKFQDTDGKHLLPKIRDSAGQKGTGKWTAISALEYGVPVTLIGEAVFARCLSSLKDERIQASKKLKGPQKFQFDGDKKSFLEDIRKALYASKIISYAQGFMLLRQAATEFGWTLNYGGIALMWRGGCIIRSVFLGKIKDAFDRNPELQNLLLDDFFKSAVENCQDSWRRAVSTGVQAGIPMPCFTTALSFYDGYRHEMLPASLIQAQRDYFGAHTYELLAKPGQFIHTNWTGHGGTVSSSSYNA

[11] = system: Aerobactin synthetase IucA (Klebsiella pneumoniae hvKP1); assay: Biochemical IucA enzyme inhibition primary screen of the Spectrum library (AID 1346200; call rule not given here;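 further: 100% = wells without compound and 0% = wells lacking enzyme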); conditions: malachite green pyrophosphate, A620, at 8 µM, stronger effect = lower value
[12] = sensitizers of A549 cells to miR-34 induction, primary screen, imaging, A549 dox-inducible miR-34, nuclei and caspase counts (AID 1347080;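 active means compounds whose cell count with miR-34 switched on is under 0.7 times the count with it off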); conditions: A549 miR-34 inducible, Hoechst nuclei count, 48 h
[13] = molecular target: NAD(+) hydrolase SARM1 (Homo sapiens) (UniProt Q6SZW1); assay: SARM1 TIR NADase inhibitors, cell lysate, NAD-Glo luminescence (AID 1508614;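 active means compound whose remaining NAD level is above about 45 nM, limit read from the data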); conditions: SAM-TIR HEK293T lysate NADase, at 1 µM, stronger effect = higher value
Chain of NAD(+) hydrolase SARM1 (Homo sapiens) (Q6SZW1 whole entry, looked up, the tested form may be a part): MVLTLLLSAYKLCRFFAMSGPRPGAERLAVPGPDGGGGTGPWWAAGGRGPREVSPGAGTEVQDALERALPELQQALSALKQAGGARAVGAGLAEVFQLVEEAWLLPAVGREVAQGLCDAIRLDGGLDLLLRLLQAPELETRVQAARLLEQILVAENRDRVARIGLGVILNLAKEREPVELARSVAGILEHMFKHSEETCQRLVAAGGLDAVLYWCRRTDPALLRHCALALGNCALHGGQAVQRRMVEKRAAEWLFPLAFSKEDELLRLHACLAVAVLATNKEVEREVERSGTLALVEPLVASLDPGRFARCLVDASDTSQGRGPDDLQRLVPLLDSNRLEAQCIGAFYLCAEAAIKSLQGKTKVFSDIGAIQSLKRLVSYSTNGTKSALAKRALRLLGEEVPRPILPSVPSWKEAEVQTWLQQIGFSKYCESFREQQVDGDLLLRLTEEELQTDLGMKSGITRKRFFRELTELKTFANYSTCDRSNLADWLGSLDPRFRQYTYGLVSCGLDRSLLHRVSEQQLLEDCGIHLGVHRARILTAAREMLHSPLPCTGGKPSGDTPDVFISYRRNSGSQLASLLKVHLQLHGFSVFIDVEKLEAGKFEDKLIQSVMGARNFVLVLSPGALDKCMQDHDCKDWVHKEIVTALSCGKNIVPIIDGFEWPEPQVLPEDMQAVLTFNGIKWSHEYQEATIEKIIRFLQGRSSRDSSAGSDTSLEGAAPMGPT

[14] = molecular target: Mitogen-activated protein kinase 7 (Homo sapiens) (UniProt Q13164); assay: ERK5 transactivation activators in reporter cells, primary screen, cell-based, HTS (AID 1508626;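 active means luciferase signal above three times the same-plate solvent-only control wells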;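 further: luciferase driven by Gal4-ERK5 fusion binding five Gal4 sites before minimal TATA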); conditions: HeLa Gal4-ERK5 transactivation, 18 h, at 5 µM, stronger effect = higher value
Chain of Mitogen-activated protein kinase 7 (Homo sapiens) (Q13164 whole entry, looked up, the tested form may be a part): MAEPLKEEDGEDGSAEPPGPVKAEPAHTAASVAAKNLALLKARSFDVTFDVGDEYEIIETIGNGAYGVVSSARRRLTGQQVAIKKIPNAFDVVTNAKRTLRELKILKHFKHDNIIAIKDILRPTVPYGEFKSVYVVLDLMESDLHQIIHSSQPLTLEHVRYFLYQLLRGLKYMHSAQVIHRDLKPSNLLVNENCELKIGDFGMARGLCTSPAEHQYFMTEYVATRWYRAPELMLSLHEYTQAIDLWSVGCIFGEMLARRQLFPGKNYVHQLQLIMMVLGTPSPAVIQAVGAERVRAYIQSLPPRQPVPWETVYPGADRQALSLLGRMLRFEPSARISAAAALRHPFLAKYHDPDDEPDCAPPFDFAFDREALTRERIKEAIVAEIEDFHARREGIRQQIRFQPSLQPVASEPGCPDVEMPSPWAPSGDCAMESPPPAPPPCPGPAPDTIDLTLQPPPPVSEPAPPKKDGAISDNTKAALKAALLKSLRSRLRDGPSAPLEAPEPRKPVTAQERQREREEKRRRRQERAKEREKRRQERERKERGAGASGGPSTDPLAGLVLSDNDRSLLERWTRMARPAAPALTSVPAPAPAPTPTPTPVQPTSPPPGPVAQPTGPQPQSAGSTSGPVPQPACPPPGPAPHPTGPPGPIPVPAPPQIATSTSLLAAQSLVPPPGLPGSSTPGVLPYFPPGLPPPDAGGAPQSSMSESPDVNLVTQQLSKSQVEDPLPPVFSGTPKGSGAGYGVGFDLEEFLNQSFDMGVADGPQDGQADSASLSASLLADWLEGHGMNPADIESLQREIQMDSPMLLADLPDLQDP

[15] = hESC survival regulators, cell-based (AID 493140; call rule not given here;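 further: cells exposed to compounds for four days before counting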); conditions: human embryonic stem cell survival screen; stronger effect = higher value
[16] = survival rescue of mitochondrial mutant cells in low glucose, primary screen, MELAS cybrids, Rieske KO mouse fibroblasts, CellTiter-Glo (AID 1508586;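 active means mean z-score across replicates of 1.96 or higher in either the MELAS or the Rieske mutant cell line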;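 further: z relative to plate mean and SD of compound and empty wells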)
[17] = viability rescue of complex I mutant cybrids, primary screen, cell-based, galactose medium, ATP luminescence (AID 1645843;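 active means z-score of at least 1.8 in each of two replicates, scored against plate mean and spread of sample wells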;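 further: positive z means more ATP and so rescue of galactose-driven cybrid death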); conditions: complex I mutant cybrid cells, 72 h, stronger effect = higher value
[18] = growth inhibition of DIPG glioma cells, dose response, cell-based, SU-DIPG-XIII, MIPE4.0, CellTiter-Glo, qHTS (AID 1347061; cut-off not given, nearly all actives have AC50 up to about 37 µM;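 further: cells exposed to compound for 48 hours before readout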); conditions: SU-DIPG-XIII viability, CellTiter-Glo ATP luminescence
[19] = growth inhibition of DIPG glioma cells, dose response, cell-based, SU-DIPG-IV, MIPE4.0, CellTiter-Glo, qHTS (AID 1347063; cut-off not given, nearly all actives have AC50 up to about 30 µM;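 further: compound exposure lasted 48 hours before the viability readout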); conditions: SU-DIPG-IV viability, CellTiter-Glo ATP luminescence
[20] = SU-DIPG-VI glioma cell viability, MIPE4.0 library, CellTiter-Glo luminescence, qHTS (AID 1347066; cut-off not given, nearly all actives have AC50 up to about 30 µM;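 further: cells exposed to compound for 48 hours before readout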); conditions: CellTiter-Glo ATP luminescence
[21] = circadian clock period modulators, cell-based, LOPAC library, luminescence reporter (AID 2774; call rule not given here;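 further: values are relative to mean of DMSO wells on each plate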); conditions: circadian reporter cells, at 7 µM, actives lie on both sides
[22] = system: Hepatitis C virus NS3 helicase; assay: HCV NS3 helicase inhibitors, primary screen, biochemical, fluorescence polarization, LOPAC1280 library (AID 687035; in the data active means inhibition above about 37%); conditions: Purified HCV NS3 helicase, Cy5-dT15 ssDNA binding fluorescence polarization; stronger effect = higher value; concentration not given here
[23] = Cy5 fluorescence quenching or enhancement artefacts, artefact control for HCV NS3 helicase inhibitor project, biochemical, LOPAC1280 (AID 687037; call rule not given here); conditions: Cy5-DNA-NS3h complex fluorescence interference counterscreen
[24] = system: Aerobactin synthetase IucA (Klebsiella pneumoniae, hypervirulent); assay: IucA enzyme inhibition, biochemical, LOPAC library, absorbance readout (AID 1346212; call rule not given here;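 further: 100% = no compound wells and 0% = no enzyme wells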); conditions: IucA enzyme assay, absorbance (OD) readout; stronger effect = lower value;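 tested at 8 µM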
[25] = growth inhibition of DIPG glioma cells, dose response, cell-based, JHH-DIPG-1, MIPE4.0, CellTiter-Glo, qHTS (AID 1347062; cut-off not given, nearly all actives have AC50 up to about 27 µM); conditions: JHH-DIPG-1 viability, CellTiter-Glo ATP luminescence
[26] = measured here: relative caspase fold change +Dox/-Dox
[27] = measured here: total cells with miR-34 induction, stronger effect = lower value
[28] = measured here: total cells without miR-34 induction
[29] = MELAS cybrid survival, CellTiter-Glo 48 h, stronger effect = higher value
[30] = Rieske KO mouse fibroblast survival, CellTiter-Glo 72 h

Structure (SMILES): C[CH2][Hg][S]c1ccccc1C(=O)O
- fluorescence slope change [1]: -19.9% (inactive)
- inhibition [2]: 67.3%
- score [3]: -0.03
- rescue above control [4]: 0
- cytochrome c release ratio [5]: 0.71
- inhibition of aggregation [6]: 18.2%
- glutamate uptake change [7]: 8.21%
- aggregation suppression score [8]: -0.00186
- parasite load remaining [9]: 82.3% (inactive) and 0.045% (inactive)
- viability [9]: 62% and 0.315%
- inhibition [10]: 17.7% (inactive)
- activity remaining [11]: -3.51% (active)
- fold change ([12]; stronger effect = lower value): 1.62 (inactive)
- fold change [12, 26]: 0.728
- cell count [12, 27]: 630
- cell count [12, 28]: 389
- remaining NAD [13]: 10 nM (inactive)
- luciferase signal [14]: 44 AU (inactive)

Structure (SMILES): C[C@]12CC[C@H](O)C[C@@H]1CC[C@@H]1[C@@H]2CC[C@]2(C)C(=O)CC[C@@H]12
- fluorescence slope change [1]: 99.1% (active)
- survival [15]: 10.7 (inactive)
- parasite load remaining [9]: 91.7% (inactive) and 87.8% (inactive)
- viability [9]: 100% and 84.1%
- inhibition [10]: 18.5% (inactive)
- fold change ([12]; stronger effect = lower value): 0.944 (inactive)
- fold change [12, 26]: 1.47
- cell count [12, 27]: 7960
- cell count [12, 28]: 8440
- z-score [16, 29]: 0.265 (inactive)
- z-score [16, 30]: 0.304
- luciferase signal [14]: 20 AU (inactive)

Structure (SMILES): COc1ccc2c(c1)[C@]13CCCC[C@@H]1[C@H](C2)N(C)CC3
- inhibition [10]: 2.05% (inactive)
- fold change ([12]; stronger effect = lower value): 0.873 (inactive) and 0.843 (inactive) and 0.893 (inactive)
- fold change [12, 26]: 2.02 and 0.727 and 1.27
- cell count [12, 27]: 9020 and 10500 and 9760
- cell count [12, 28]: 10300 and 12400 and 10900
- z-score [16, 29]: 0.326 (inactive) and 0.234 (inactive)
- z-score [16, 30]: 0.302 and -0.256
- remaining NAD [13]: 10 nM (inactive)
- luciferase signal [14]: 28 AU (inactive)
- z-score [17]: -0.13 (inactive)

Structure (SMILES): CCC(=O)O[C@H]1CC[C@H]2[C@@H]3CCC4=CC(=O)CC[C@]4(C)[C@H]3CC[C@]12C
- survival [15]: 13.8 (inactive)
- parasite load remaining [9]: 71.3% (inactive) and 54% (inactive)
- viability [9]: 94.2% and 78.8%
- inhibition [10]: 16.6% (inactive)
- fold change ([12]; stronger effect = lower value): 0.875 (inactive)
- fold change [12, 26]: 1.34
- cell count [12, 27]: 8190
- cell count [12, 28]: 9360
- z-score [16, 29]: -0.581 (inactive)
- z-score [16, 30]: -0.301
- remaining NAD [13]: 10 nM (inactive)
- luciferase signal [14]: 32 AU (inactive)

Structure (SMILES): N#C[C@H](O[C@@H]1O[C@H](CO[C@@H]2O[C@H](CO)[C@@H](O)[C@H](O)[C@H]2O)[C@@H](O)[C@H](O)[C@H]1O)c1ccccc1
- inhibition [10]: -14.3% (inactive)
- AC50 [18]: 23.5 µM (active)
- AC50 [19]: 8.33 µM (active)
- AC50 [20]: 20.9 µM (active)
- luciferase signal [14]: 56 AU (inactive)

Structure (SMILES): CC(=O)O[C@@H]1CC2C(C)(C)[C@H](O)C=C[C@]2(C)C2CC[C@]3(C)C(=CC(=O)O[C@H]3c3ccoc3)[C@@]21C (stereo partly specified)
- inhibition [10]: -4.71% (inactive)
- activity remaining [11]: 105% (inactive)
- luciferase signal [14]: 120 AU (inactive)

Structure (SMILES): CC(C)Nc1nc(Cl)nc(NC(C)C)n1
- inhibition [10]: -12% (inactive)
- activity remaining [11]: 111% (inactive)
- luciferase signal [14]: 52 AU (inactive)

Structure (SMILES): CCCN(CCC)c1c([N+](=O)[O-])cc(C(F)(F)F)cc1[N+](=O)[O-]
- inhibition [10]: -18.5% (inactive)
- activity remaining [11]: 95.7% (inactive)
- luciferase signal [14]: 72 AU (inactive)

Structure (SMILES): C[C@]12CCC(=O)C=C1C=C[C@@H]1[C@@H]2CC[C@@]2(C)[C@H]1CC[C@@]2(O)CCC(=O)O
- fluorescence slope change [1]: 75% (active)
- survival [15]: 19.2 (inactive)
- parasite load remaining [9]: 48.7% (inactive) and 84.2% (inactive)
- viability [9]: 45.8% and 86.3%
- inhibition [10]: -4.06% (inactive)
- fold change ([12]; stronger effect = lower value): 0.935 (inactive)
- fold change [12, 26]: 1.18
- cell count [12, 27]: 8420
- cell count [12, 28]: 9010
- z-score [16, 29]: 0.754 (inactive)
- z-score [16, 30]: 0.299

Structure (SMILES): CCC(C)C(=O)O[C@@H]1C[C@@]2(C)[C@H](c3ccoc3)OC(=O)CC23OC2(C)O[C@]14[C@]1(C)[C@@H](CC(=O)OC)C5(C)CC1(O)[C@](O)(C5OC(=O)C1(C)OC1C)[C@@H](OC(C)=O)[C@]34O2 (stereo partly specified)
- inhibition [10]: -16.5% (inactive)
- activity remaining [11]: 103% (inactive)
- luciferase signal [14]: 12 AU (inactive)

Structure (SMILES): COc1ccc(C(=O)O[C@H]2CC[C@@]3(C)[C@@H]4CC[C@H]5[C@]6(O)C[C@H](O)[C@@]7(O)[C@@H](CN8C[C@@H](C)CC[C@H]8[C@@]7(C)O)[C@]6(O)C[C@@]53O[C@]24O)cc1OC
- inhibition [10]: 9.47% (inactive)
- fold change ([12]; stronger effect = lower value): 0.935 (inactive)
- fold change [12, 26]: 1.54
- cell count [12, 27]: 6050
- cell count [12, 28]: 6480

Structure (SMILES): CCC(C)[C@H]1O[C@]2(C=C[C@@H]1C)C[C@@H]1C[C@@H](C/C=C(\C)[C@@H](OC3C[C@H](OC)C(O[C@H]4C[C@H](OC)[C@@H](O)[C@H](C)O4)[C@H](C)O3)[C@@H](C)/C=C/C=C3\CO[C@@H]4[C@H](O)C(C)=C[C@@H](C(=O)O1)[C@]34O)O2 (stereo partly specified)
- inhibition [2]: -42.7%
- score [3]: 1.47
- rescue above control [4]: 0
- cytochrome c release ratio [5]: 4.06
- inhibition of aggregation [6]: 43.1%
- glutamate uptake change [7]: -28.6%
- aggregation suppression score [8]: 1.02
- parasite load remaining [9]: 83.1% (inactive) and 34.5% (inactive)
- viability [9]: 68% and 87%
- inhibition [10]: -3.19% (inactive)
- activity remaining [11]: 106% (inactive)
- fold change ([12]; stronger effect = lower value): 1.11 (inactive)
- fold change [12, 26]: 1.23
- cell count [12, 27]: 3700
- cell count [12, 28]: 3330

Structure (SMILES): C[N+](C)(C)CC(=O)O
- period change [21]: -0.005 h (inactive)
- inhibition [22]: -5% (inactive)
- fluorescence ratio (interference) [23]: 0.9 (inactive)
- inhibition [10]: 5.32% (inactive)
- remaining activity [24]: 106% (inactive)
- outcome [18]: inactive
- outcome [25]: inactive
- outcome [19]: inactive
- outcome [20]: inactive
- fold change ([12]; stronger effect = lower value): 1.03 (inactive)
- fold change [12, 26]: 1.89
- cell count [12, 27]: 9950
- cell count [12, 28]: 9700
- remaining NAD [13]: 10 nM (inactive)
- luciferase signal [14]: 268 AU (inactive)
- z-score [17]: 0.805 (inactive)

Structure (SMILES): N#Cc1c(Cl)cccc1Cl
- inhibition [10]: -5.35% (inactive)
- activity remaining [11]: 93.8% (inactive)
- luciferase signal [14]: 52 AU (inactive)

Structure (SMILES): CCCCCC[C@H]1C(=O)O[C@H](C)[C@H](NC(=O)c2cccc(NC=O)c2O)C(=O)O[C@@H](C)[C@@H]1OC(=O)CC(C)C
- inhibition [10]: 3.85% (inactive)
- AC50 [20]: 1.32 µM (active)
